# Hits are enriched below; roughly 4.8% of the tested compounds scored in any of these assays.
# DAX1 inh-1: DAX1 (NR0B1) inhibition, primary screen | HEK293T StAR-luciferase reporter, SF-1/DAX-1 repression relief | inhibition, % at 6.8 µM | 1.1% of 370,000 active | AID 652010;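 active means inhibition above the mean over all tested compounds plus 3 SD, cut at about 3.6% in these data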;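 further: 0% = DAX-1 cells with DMSO and 100% = cells lacking DAX-1 with DMSO; higher inhibition means more luminescence from relief of DAX-1 repression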
# SMARCA2 act: increases SMARCA2 function in MMTV reporter cells; MG213 cells, MMTV-luciferase reporter, dexamethasone, overnight; activation, % at 9.1 µM; 1% of 370,000 active; AID 652017; in the data active means activation above about 7.8%;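 further: 0% = vehicle wells and 100% = reference activator wells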
# hgDAF12 agonist: hgDAF-12 agonism, primary luciferase screen. HEK293 GAL4-hgDAF12 UAS-luciferase reporter, agonist luminescence; normalized to butyrate control. AID 687014. activation, % at 6.8 µM. 1.8% of 370,000 active;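 active means activation above a cutoff set at the mean of all screened compounds plus 3 SD, cut at about 10% in these data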;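 further: 0% = DMSO wells and 100% = sodium butyrate wells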
# ssDAF12 agonist: activates DAF-12 receptor from parasite S. stercoralis; AID 652126; activation, % at 6.8 µM; 1% of 370,000 active; HEK293 ssDAF-12/GRIP1 lit1-tk-luc reporter, luminescence; % of 3 µM dafachronic acid response;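 active means activation above the mean over all tested compounds plus 3 SD, cut at about 0.9% in these data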;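 further: 0% = DMSO-only wells and 100% = 3 µM delta7-dafachronic acid wells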
# hcDAF-12 act: H. contortus DAF-12 activation, primary screen. 1.4% of 370,000 active. activation, % at 6.8 µM. HEK293 hcDAF-12 lit1-tk-luc reporter, luminescence; 0% DMSO, 100% Δ7-dafachronic acid. AID 652067;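 active means activation above the mean of all tested compounds plus 3 SD, cut at about 5.5% in these data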;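 further: 100% = response to 3 µM Δ7-dafachronic acid high control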
# DAX1 inh-2: NR0B1 (DAX1) inhibition | P51843 | HEK293 Gal4-DAX1 luciferase reporter, luminescence | inhibition, % at 6.75 µM | 0.99% of 340,000 active | AID 504766;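 active means inhibition above the mean over all tested compounds plus 3 SD, cut at about 4.2% in these data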;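 further: 0% = DAX1-transfected cells with DMSO and 100% = empty-vector control cells with DMSO; inhibition shows as a rise in luminescence from relieved DAX1 repression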
# Target sequence (P51843 207-470 limits assumed): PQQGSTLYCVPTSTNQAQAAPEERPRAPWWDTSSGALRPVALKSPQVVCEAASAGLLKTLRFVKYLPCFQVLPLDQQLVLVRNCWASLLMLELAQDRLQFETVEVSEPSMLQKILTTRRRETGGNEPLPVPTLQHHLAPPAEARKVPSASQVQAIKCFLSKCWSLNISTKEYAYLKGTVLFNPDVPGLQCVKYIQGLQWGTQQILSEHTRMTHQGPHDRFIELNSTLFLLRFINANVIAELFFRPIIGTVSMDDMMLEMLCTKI
# An asterisk follows results filed as active; · = no result shown.
SMILES,DAX1 inh-1,SMARCA2 act,hgDAF12 agonist,ssDAF12 agonist,hcDAF-12 act,DAX1 inh-2
COCc1cc(C)nc(SCc2ccccc2Cl)c1C#N,0,-1,-4,-1,-4,0
O=C(COC(=O)CCc1ccc(S(=O)(=O)N2CCOCC2)cc1)Nc1ccccc1[N+](=O)[O-],1,-2,1,0,5.6*,0
O=C(COc1ccccc1[N+](=O)[O-])Nc1ccc2c(c1)CCC2,4.5*,1,10,-1,2,2
O=C(Nc1ccccc1)C1Cc2ccccc2CN1C(=O)c1ccco1 (stereo not drawn),3,4,13*,1.0*,6.3*,3
Cc1ccc(OCc2ccc(-c3ccccc3)cc2)c([N+](=O)[O-])n1,-1,-2,0,0,0,0
Cc1nn(C)cc1S(=O)(=O)N1CCN(c2ccccc2F)CC1,2,-1,-1,-1,-1,0
CC1CCC(NC(=O)CNC(=O)c2cccs2)CC1 (stereo not drawn),4.4*,5,8,0,4,2
Cc1ccc(-c2cnn(-c3ccccc3)c2N)cc1,3,4,16*,0,5,0
CCOC(=O)CNC(=O)CSc1nc2ccccc2c(=O)n1-c1ccc(Cl)cc1,-1,-5,-1,-2,-3,·
Cc1cc(C)cc(C(=O)Nc2nc3ccccc3[nH]2)c1,0,3,7,-1,1,1
Cc1cccnc1CNC(=O)C1(C)CCCN1CC(C)C (stereo not drawn),-2,-2,-2,0,0,·
CCOc1ccc2nc(SCC(=O)N(C)C)[nH]c2c1,2,7.9*,5,-1,2,1
Cc1cc(/C(N)=N/OC(=O)Nc2ccccc2)no1,0,-4,0,-2,-1,·
Cc1ccc(NC(=O)c2cccs2)cc1,2,4,9,0,4,2
Cc1cc(C)nc(NC(=O)c2cc3ccccc3o2)n1,0,-1,3,-1,0,1
COc1ccccc1N1CCN(/N=C/C=C\c2ccco2)CC1,4.1*,5,10,0,5,1
O=C(c1ccco1)N1N=C(c2ccco2)CC1c1ccc(Cl)cc1Cl (stereo not drawn),0,-2,-3,-2,-1,-1
O=C(NNC(=O)c1ccc2c(=O)n3c(nc2c1)CCC3)c1ccc(F)cc1,1,0,-1,-1,-1,-1
O=C(CSc1nc2ccc(Cl)cc2[nH]1)c1cccs1,1,3,5,1.0*,5,1
COc1cccc(C=Nc2ccccc2C#N)c1O,0,-2,1,2.1*,4,0
O=C(Nc1ccccc1[N+](=O)[O-])C1COc2ccccc2O1 (stereo not drawn),2,3,7,0,5,8.7*
COc1ccc(C(=O)Nn2c(SCc3cccc([N+](=O)[O-])c3)nc3ccccc3c2=O)cc1,1,-1,0,-2,1,-1
CC(C)NC(=O)c1cc(C2CCCCN2C(=O)c2ccccc2)on1 (stereo not drawn),0,0,1,-1,1,·
O=C(Nc1ccc(Br)cc1)c1cnc[nH]1,0,0,11*,0,6.5*,3
CCOc1ccc(C)cc1S(=O)(=O)n1cnc2ccccc21,-2,2,0,0,-3,-5
SMILES,DAX1 inh-1,SMARCA2 act,hgDAF12 agonist,ssDAF12 agonist,hcDAF-12 act,DAX1 inh-2
O=C(Cn1nnc2ccccc21)NC1CCCCC1,0,0,1,-1,1,2
CCOc1ccc(N2C(=O)C(Cl)=C(Nc3ccccc3O)C2=O)cc1,-1,1,5,1,5.6*,0
CSc1nc2ccc(S(=O)(=O)N3CCOCC3)cc2s1,0,-1,0,-1,5.8*,1
CCOC(=O)c1c(C)c(C(=O)Nc2ccc3c(c2)OCO3)c(C)n1C,0,4,3,-1,0,0
Cc1ccc(-c2nc3c4ccccc4ccn3c2Cc2ccsc2)cc1,0,1,9,1.4*,4,·
O=C(OCc1nc2ccccc2s1)c1ccc(Br)o1,0,3,4,0,5,4.6*
Cc1ccc(-n2c(=O)cc(N3CC(C)CC(C)C3)[nH]c2=O)cc1 (stereo not drawn),0,-1,-2,-1,-1,1
